In PubChem BioAssay (NCI):
About 79,000 compounds went through this panel and 15% of them were active in at least one assay; those are over-represented in the sample as a whole. Active and inactive are the calls of the source. Rule as the data show it: active = growth inhibition above about 70%; inactive = the rest.

What was measured:
[1] = NCI Yeast Anticancer Drug Screen. Data for the rad50 strain (AID 155);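 also: 0% = growth of vehicle-only cultures of the same strain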; details: S. cerevisiae rad50 strain growth inhibition; at 50.0 µM; stronger effect = higher value
Outline: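 DNA repair mutant yeast, compound exposure, growth read-out; inhibition is taken relative to vehicle.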

[2] = NCI Yeast Anticancer Drug Screen. Data for the mec2-1 strain (AID 157); details: S. cerevisiae mec2-1 strain, at 50.0 µM, stronger effect = higher value
Outline: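 Using mec2-1 yeast: add compound, measure growth, express inhibition versus vehicle-treated cultures.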

[3] = NCI Yeast Anticancer Drug Screen. Data for the sgs1 mgt1 strain (AID 161);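 also: 0% = growth of cultures given vehicle only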; details: S. cerevisiae sgs1 mgt1 strain, at 50.0 µM, stronger effect = higher value
Outline: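 This yeast growth screen uses a strain with defined DNA-repair lesions; compound-treated growth is compared with vehicle-treated growth.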

[4] = NCI Yeast Anticancer Drug Screen. Data for the cln2 rad14 strain (AID 165);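 also: 0% = growth equal to vehicle treated cultures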; details: S. cerevisiae cln2 rad14 strain, at 50.0 µM, stronger effect = higher value
Outline: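 Yeast strain cln2 rad14, bearing defects in cell cycle control and DNA repair, serves as the test system; values reflect growth inhibition compared with vehicle.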

[5] = NCI Yeast Anticancer Drug Screen. Data for the bub3 strain (AID 167); details: S. cerevisiae bub3 mutant strain, at 50.0 µM, stronger effect = higher value
Outline: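 In this screen, a yeast mutant lacking normal mitotic checkpoint function is challenged with compound. Relative growth versus vehicle gives the inhibition value.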

[6] = NCI Yeast Anticancer Drug Screen. Data for the mlh1 rad18 strain (AID 175); details: S. cerevisiae mlh1 rad18 strain growth inhibition; at 50.0 µM; stronger effect = higher value
Outline: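 Steps: expose repair-defective yeast to compound; measure growth; express inhibition against vehicle-treated controls.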

Measured: growth inhibition

CCOC(=O)Nc1n[nH]nc1Cl
inactive: [1] -21.5% | [2] -10.1% | [3] 25.1% | [4] -20.9% | [5] -20.1% | [6] -12.7%

CC12CCC(Cl)(CC1O)C2(C)C (stereo unspecified)
inactive: [1] 1.9% | [2] 11.6% | [3] 1.15% | [4] 2.05% | [5] -6.9% | [6] -1.05%

O=C(NO)Oc1cccc2ccccc12
inactive: [1] 9.7% | [2] 0.55% | [3] 0.25% | [4] 6.75% | [5] -3.3% | [6] 5.85%

Cc1ncc(COP(=O)(O)O)c(C)c1O
inactive: [1] -15.7% | [2] -10.1% | [3] -33.5% | [4] -33.6% | [5] -31.3% | [6] -13.6%

O=S1(=O)CC(O)C(Br)C1 (stereo unspecified)
inactive: [1] -6.7% | [2] 24.1% | [3] 10.1% | [4] 4.85% | [5] 2.35% | [6] -10.8%

CNC(=O)c1ccccc1CC(O)c1ccccc1 (stereo unspecified)
inactive: [1] -7.95% | [2] 0.65% | [3] 4.75% | [4] 6.75% | [5] 0.9% | [6] 8.95%

O=[N+]([O-])c1ccc(F)cc1C(F)(F)F
inactive: [1] 19.1% | [2] -17.4% | [3] 32.4% | [4] -10.2% | [5] 0.2% | [6] 43.5%

CC(C)(C#N)NC(=O)NC(C)(C)C(N)=O
inactive: [1] -4.1% | [2] 2.25% | [3] -3.25% | [4] -50.2% | [5] 9.5% | [6] -1.4%

Nc1nc2c(c(-c3ccccc3)n1)CN(CCCC(=O)O)C2=O
inactive: [1] 5.75% | [2] 14.8% | [3] 3.7% | [4] -3% | [5] 11.9% | [6] -0.45%

CCOC(=O)c1c(C)n2c3c(cccc13)CCC2
inactive: [1] 23.4% | [2] 16.9% | [3] 3.05% | [4] 61.6% | [5] 8.6% | [6] 12.8%

CC(=O)OCC1OC(n2c(=S)n(-c3ccc([N+](=O)[O-])cc3)c(=O)c3ccccc32)C(OC(C)=O)C(OC(C)=O)C1OC(C)=O (stereo unspecified)
inactive: [1] -6.3% | [2] 19.1% | [3] -9.55% | [4] 19% | [5] 11.8% | [6] 9.1%

Cc1ccc(-n2cnc3c(Cl)ncnc32)cc1[N+](=O)[O-]
inactive: [1] -4.05% | [2] 12.3% | [3] 15.1% | [4] -45% | [5] 1.65% | [6] 10.9%

O=Cc1cccc(/C=N/Nc2nnc(N/N=C/c3cccc(C=O)c3)c3ccccc23)c1
inactive: [1] 30.6% | [2] 26.5% | [3] 35.5% | [4] 33.1% | [5] -3.2% | [6] 17.1%

COc1cc(C2C(Cl)C(=O)N2NC(=O)c2ccc(N)cc2)ccc1O (stereo unspecified)
inactive: [1] 5.15% | [2] -0.75% | [3] -25.1% | [4] -3.8% | [5] -16.4% | [6] -8.75%

CC(C)(C)c1cc(-c2cc(C(C)(C)C)n(-c3ccccc3)n2)nn1-c1ccccc1
inactive: [1] -22.6% | [2] -26.9% | [3] -17.3% | [4] 16% | [5] -31.4% | [6] -27.2%

CC[C@@H](C)[C@H]([C@H](CC(=O)N1CCC[C@@H]1[C@@H](OC)[C@H](C)C(=O)N[C@H](Cc1ccccc1)c1nccs1)OC)N(C)C(=O)[C@H](NC(=O)[C@@H](C(C)C)N(C)C)C(C)C
inactive: [1] 6.95% | [2] -22.6% | [3] -2.2% | [4] 8.3% | [5] 20.3% | [6] 16.8%

COC(=O)C(/C(=N/NC(=O)c1ccncc1)C(=O)Nc1ccccc1OC)c1nc2ccc(Cl)cc2[nH]c1=O (stereo unspecified)
inactive: [1] 5.8% | [2] -6% | [3] -11% | [4] -38% | [5] -17.7% | [6] 11.4%

CSc1ccc(NC(=O)Nc2ccc(Cl)cc2C(=O)c2ccccc2)cc1
active: [1] 96.5% | [2] 97.8% | [3] 93.7% | [4] 98% | [5] 88.5% | [6] 97.8%

Cc1ccccc1C(=O)NCc1ccccc1
inactive: [1] 13.6% | [2] -6.7% | [3] 0.6% | [4] -27.5% | [5] 11.3% | [6] 4.25%

COc1c(-c2ccccc2)c(=O)n2c3cc(C)c(C)cc3n(C)c2c1C#N
inactive: [1] -13.4% | [2] -0.4% | [3] 18.5% | [4] -13.9% | [5] -31.1% | [6] -2.85%

CC(=O)NC(CSCC(=O)c1ccccc1)C(=O)O (stereo unspecified)
inactive: [1] -12.6% | [2] -8% | [3] -10.3% | [4] -6.05% | [5] -18.8% | [6] -3.5%
